This is an account of results in PubChem BioAssay (Tox21).

Results filed as inconclusive are left out. Values without a mark were called inactive. Activity calls are given as the source filed them. Unless noted, the call rests on the fitted dose curve; in most records, active means well fitted curve in the direction sought with a large enough effect in the repeat runs; inconclusive means weak or mixed curves; inactive means no such curve, though single readings can be large; an effect the other way counts as inactive or inconclusive.

The target of experiment [1] is Aryl hydrocarbon receptor (Homo sapiens) (UniProt P35869). Nature of the experiment: qHTS assay to identify small molecule that activate the aryl hydrocarbon receptor (AhR) signaling pathway (AID 743085).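 Further: HG2L7.5c1 human HepG2 liver cells with stably integrated DRE-driven firefly reporter; series mostly up to about 70 µM; nearly all actives have a fitted effect of over 15% in size.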 An outline of the steps: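 HepG2 cells stably carrying a 20-DRE firefly luciferase reporter (HG2L7.5c1) treated with compound for 24 hr at 37C. Luciferase read by ONE-Glo luminescence, with CellTiter-Fluor viability read first.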
Aryl hydrocarbon receptor (Homo sapiens), sequence (P35869 whole entry, looked up): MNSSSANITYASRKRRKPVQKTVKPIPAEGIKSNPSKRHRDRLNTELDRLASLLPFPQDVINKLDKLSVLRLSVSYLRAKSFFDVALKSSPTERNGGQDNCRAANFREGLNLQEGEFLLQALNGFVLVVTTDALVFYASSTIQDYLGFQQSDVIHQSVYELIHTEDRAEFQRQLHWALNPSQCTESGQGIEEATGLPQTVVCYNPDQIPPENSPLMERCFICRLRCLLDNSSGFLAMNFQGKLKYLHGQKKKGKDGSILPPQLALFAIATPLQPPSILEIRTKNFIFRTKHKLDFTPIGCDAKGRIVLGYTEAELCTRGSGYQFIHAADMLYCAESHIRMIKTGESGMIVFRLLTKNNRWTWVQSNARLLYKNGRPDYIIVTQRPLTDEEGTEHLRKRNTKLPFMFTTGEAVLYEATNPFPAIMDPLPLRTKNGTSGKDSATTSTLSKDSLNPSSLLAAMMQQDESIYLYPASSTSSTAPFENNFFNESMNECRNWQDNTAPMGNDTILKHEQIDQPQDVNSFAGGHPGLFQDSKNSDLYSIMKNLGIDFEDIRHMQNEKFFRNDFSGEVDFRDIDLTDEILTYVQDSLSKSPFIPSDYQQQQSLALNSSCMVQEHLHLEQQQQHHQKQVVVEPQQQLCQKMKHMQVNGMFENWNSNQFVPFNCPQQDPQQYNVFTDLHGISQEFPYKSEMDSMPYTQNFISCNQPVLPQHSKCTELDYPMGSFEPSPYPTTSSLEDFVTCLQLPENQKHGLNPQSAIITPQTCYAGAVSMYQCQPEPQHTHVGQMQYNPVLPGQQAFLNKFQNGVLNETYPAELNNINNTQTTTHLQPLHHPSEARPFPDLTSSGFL
(In general: In qHTS, concentration-response curves come from the screen itself.)

A short description of experiment [2]: qHTS assay to identify small molecule that activate the aryl hydrocarbon receptor (AhR) signaling pathway - cell viability counter screen (AID 743086). Further: series mostly up to about 70 µM; nearly all actives have a fitted effect of over 45% in size. An outline of the steps:
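HepG2-AhR-luc (HG2L7.5c1) cells, 4000/well, treated 24 h at 37 C with compound; viability measured as CellTiter-Fluor fluorescence after 30 min in the same wells as the luciferase read.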

For experiment [3], the target named is Peroxisome proliferator-activated receptor gamma (Homo sapiens) (UniProt P37231). Nature of the experiment: qHTS assay to identify small molecule agonists of the peroxisome proliferator-activated receptor gamma (PPARg) signaling pathway (AID 743094; active means well fitted activation curve with a large enough effect in the signal ratio in the repeat runs, not every such curve was filed as active; the % refers to the signal ratio). The method, boiled down:
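GeneBLAzer PPARg UAS-bla HEK293H cells were plated, rested 5 h, then exposed to compounds for 17 h at 37C. Beta-lactamase activity was read by LiveBLAzer B/G FRET substrate fluorescence after 1 h at room temperature.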

For experiment [4] the target is unchanged. Nature of the experiment: qHTS assay to identify small molecule antagonists of the peroxisome proliferator-activated receptor gamma (PPARg) signaling pathway (AID 743191; calls by dose curve; further: nearly all actives have a fitted effect of over 30% in size; further: potency means the concentration at half of the fitted maximal effect). The method, boiled down: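 GeneBLAzer PPARg UAS-bla HEK293H cells, 5 h post-plating, exposed to compounds 17 h at 37C. LiveBLAzer B/G FRET substrate added for 1 h at room temperature; beta-lactamase reporter read by fluorescence intensity.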

A short description of experiment [5]: qHTS assay to identify small molecule antagonists of the peroxisome proliferator-activated receptor gamma (PPARg) signaling pathway - cell viability counter screen (AID 743194). Further: nearly all actives have a fitted effect of over 55% in size. The method, boiled down: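 Cytotoxicity counter screen in PPARg-bla HEK293H cells, same wells as reporter assay. Compounds plus 50 nM rosiglitazone (final) for 17 h at 37 C, then viability read by CellTiter-Glo luminescence.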

Experiment [6] is described as follows: qHTS assay for small molecule agonists of the antioxidant response element (ARE) signaling pathway (AID 743202; active means well fitted activation curve with a large enough effect in the signal ratio in the repeat runs, not every such curve was filed as active; the % refers to the signal ratio; further: potency means the concentration at half of the fitted maximal effect). The method, boiled down: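 ARE-bla HepG2 cells (beta-lactamase reporter under the antioxidant response element), plated 5 hours, then exposed to compounds 16 hours at 37 C. LiveBLAzer B/G FRET substrate added for 2 hours at room temperature; fluorescence intensity read.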

The nature of experiment [7]: qHTS assay for small molecule agonists of the antioxidant response element (ARE) signaling pathway - cell viability counter screen (AID 743203; calls by dose curve; further: nearly all actives have a fitted effect of over 55% in size; further: potency means the concentration at half of the fitted maximal effect). An outline of the steps: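 ARE-bla HepG2 cells were plated, rested 5 h at 37C/5% CO2, then exposed to compounds in DMSO for 16 h. Viability was read as CellTiter-Glo luminescence after 30 min at room temperature, in the same wells as the ARE screen.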

Experiment [8] can be described thus: qHTS assay for small molecule activators of the heat shock response signaling pathway - cell viability counter screen (AID 743209). Further: nearly all actives have a fitted effect of over 50% in size. An outline of the steps: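 HSE-bla HeLa cells plated overnight, then exposed to Tox21 compounds (23 nL in DMSO) for 5 h at 37 C. After the bla reporter read, CellTiter-Glo was added in the same wells and luminescence read after 30 min at room temperature.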

The nature of experiment [9]: qHTS assay for small molecule activators of the heat shock response signaling pathway (AID 743210; active means well fitted activation curve with a large enough effect in the signal ratio in the repeat runs, with a control signal flat, not every such curve was filed as active; the % refers to the signal ratio; further: series mostly up to about 63 µM). The method, boiled down: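 HSE-bla HeLa cells (beta-lactamase reporter under heat shock response elements), plated overnight, then exposed to compounds 5 h at 37 C; LiveBLAzer B/G FRET substrate added, 2.5 h at room temperature, fluorescence intensity read.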
Experiment [10] is described as follows: qHTS assay to identify aromatase inhibitors - cell viability counter screen (AID 743084).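 Further: cells stimulated with testosterone during compound exposure; nearly all actives have a fitted effect of over 55% in size.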 Further: potency means the concentration at half of the fitted maximal effect.

Peroxisome proliferator-activated receptor gamma (Homo sapiens), sequence (P37231 whole entry, looked up): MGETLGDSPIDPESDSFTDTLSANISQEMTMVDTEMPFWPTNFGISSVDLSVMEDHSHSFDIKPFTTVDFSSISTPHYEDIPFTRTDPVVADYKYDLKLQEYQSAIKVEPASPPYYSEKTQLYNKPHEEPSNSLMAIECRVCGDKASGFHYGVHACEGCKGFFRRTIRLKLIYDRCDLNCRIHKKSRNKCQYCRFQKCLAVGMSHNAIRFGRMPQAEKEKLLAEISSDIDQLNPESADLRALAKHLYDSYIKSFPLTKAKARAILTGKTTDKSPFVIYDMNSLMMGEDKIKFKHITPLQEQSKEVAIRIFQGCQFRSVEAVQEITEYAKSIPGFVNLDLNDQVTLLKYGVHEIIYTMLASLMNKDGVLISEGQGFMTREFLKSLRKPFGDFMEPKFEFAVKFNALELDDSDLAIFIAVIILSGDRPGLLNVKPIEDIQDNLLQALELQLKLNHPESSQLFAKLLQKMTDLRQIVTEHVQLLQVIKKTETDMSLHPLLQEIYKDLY

As for `CC(C)C(=O)OCC(C)(C)C(O)C(C)C` (stereo unspecified), the Potency result in [1], in [3], in [4], in [5], in experiment [6] and in experiment [7] was “inactive” in each case. Besides, in experiment [9], the Potency entry was “inactive”. Besides, the outcome in [2] and in experiment [8] was inactive.
As to `CCCS(=O)c1ccc2nc(NC(=O)OC)[nH]c2c1` (stereo unspecified), the Potency entry in [5] and in experiment [9] was “inactive” throughout. Further, the compound was classed as inactive in experiment [8].
`CC(C)NC[C@@H](O)COc1cccc2ccccc12`: the Potency entry in [10], in [5] and in experiment [9] was “inactive” each time. Further, the outcome in experiment [2] and in [8] was inactive.
Take `CN(C)CC[C@@H](c1ccc(Cl)cc1)c1ccccn1`: the Potency result in [1], in experiment [6], in experiment [7] and in experiment [9] was “inactive” in each case. Moreover, the compound was called inactive in experiment [2] and in experiment [8].
As for `COC(=O)/C=C(/C)N`, the Potency result in experiment [4], in experiment [5], in experiment [6], in experiment [7] and in [9] was “inactive” throughout.
Regarding `Cc1onc(-c2ccccc2)c1C(=O)Cl`, the Potency entry in experiment [5], in experiment [6], in [7] and in experiment [9] was “inactive” in each case. The compound was classed as inactive in experiment [8].
As to `N#CSCC(=O)O`, the Potency result in experiment [6] is “inactive”.
For the compound `CN1CCN(N)CC1`, the Potency entry in experiment [4], in experiment [5], in experiment [6], in experiment [7] and in [9] was “inactive” each time. For the same compound, the outcome in [8] was inactive.
For `CCCOc1ccc2c(c1)CC[C@@H]1[C@@H]2CC[C@]2(C)C(OC)CC[C@@H]12` (stereo partly specified), the Potency result in [5], in experiment [7] and in experiment [9] was “inactive” throughout.
Consider `CCCCCCOc1ccc(N)cc1`, for which, in experiment [2], the call was inactive. Besides, the Potency result in experiment [3], in experiment [4], in [5], in experiment [6] and in experiment [9] was “inactive” in each case.
With `NC(=O)NS(=O)(=O)c1ccc(Cl)cc1`, the Potency entry in [4], in experiment [5], in experiment [6] and in experiment [7] was “inactive” throughout. Besides, the result in [8] was inactive.
Consider `c1ccc(CN(CC2=NCCN2)c2ccccc2)cc1`, for which the Potency result in [10], in [3], in experiment [5], in experiment [7] and in experiment [9] was “inactive” each time.
In the case of `Cc1c[nH]c(=S)[nH]c1=O`, the Potency entry in experiment [1], in experiment [3], in experiment [4], in [6] and in [7] was “inactive” throughout. In addition, the compound was called inactive in experiment [2] and in experiment [8].
As for `CCOC(=O)c1cc(=O)c2c(OCC(COc3cccc4oc(C(=O)OCC)cc(=O)c34)OC(=O)[C@@H](N)CCCCN)cccc2o1`, the Potency entry in [4], in experiment [6] and in [9] was “inactive” in each case.
For the compound `O=Cc1ccc(O)c(O)c1O`, the Potency entry in experiment [4], in [5] and in [7] was “inactive” in each case. For the same compound, the Potency in experiment [6] is 23.7 µM (active).
`CC[C@H]1CC[C@H](NCc2cc3c(cc2OC)[C@H]2C[C@H]2C(=O)N3C)[C@H](c2ccccc2)N1`: the Potency entry in experiment [1], in experiment [4], in experiment [5], in [7] and in [9] was “inactive” each time. For the same compound, the call in experiment [8] was inactive.
On to `CCCCCCn1c(=O)c2c(ncn2C)n(C)c1=O`, for which the Potency entry in experiment [5], in experiment [6] and in [9] was “inactive” throughout. Further, in experiment [8], the compound was classed as inactive.
As for `O=C(C(Cl)Cl)N1CCOC12CCCCC2`, the Potency result in experiment [1], in [3] and in [5] was “inactive” throughout. Further, the compound was called inactive in [2] and in experiment [8]. The Potency in [6] was 34.4 µM (active).
As for `CCC/C=C/CO`, the Potency result in experiment [1], in experiment [3], in [6], in [7] and in experiment [9] was “inactive” each time. In addition, the compound was called inactive in experiment [2] and in experiment [8].
For `CCc1cc2cc(OC)c(OC)cc2c(Cc2ccccc2)n1`, the Potency entry in experiment [5], in experiment [6], in experiment [7] and in [9] was “inactive” in each case. Further, the outcome in [8] was inactive.
As to `Cc1cc2c(s1)Nc1ccccc1N=C2N1CCN(C)CC1`, the Potency in experiment [10] is 23.7 µM (active). Also, the Potency result in experiment [3], in experiment [5] and in [7] was “inactive” throughout. The compound was called inactive in [8].
Take `O=C1Nc2ccc([N+](=O)[O-])cc2C1=O`: the Potency entry in [7] and in experiment [9] was “inactive” throughout. Besides, the compound was called inactive in experiment [8].
On to `O=C1CCN(c2ccccc2)N1`, for which the Potency entry in experiment [10], in experiment [6] and in [7] was “inactive” in each case. Further, the result in experiment [2] and in [8] was inactive.
In the case of `CC1=NN(c2cc(Cl)c(S(=O)(=O)O)cc2Cl)C(=O)C1N=Nc1ccc(S(=O)(=O)O)cc1` (stereo unspecified), the Potency entry in experiment [1], in [3], in experiment [4], in experiment [5], in [6] and in experiment [7] was “inactive” each time. Moreover, in experiment [9], the Potency result was “inactive”.
Take `Cc1nc(N)nc(N)c1-c1ccc(Cl)c(Cl)c1`: the Potency in experiment [4] was 1.88 µM (active); in experiment [7], 0.668 µM (active). The compound was classed as inactive in experiment [8]. Moreover, the Potency result in experiment [9] was “inactive”.
Take `Cc1cn([C@@H]2O[C@H](CO)[C@@H](O)[C@@H]2F)c(=O)[nH]c1=O`: the Potency result in [5], in experiment [6], in experiment [7] and in experiment [9] was “inactive” each time. Also, in experiment [8], the call was inactive.
Consider `COC(=O)N[C@H](C(=O)N[C@@H](Cc1ccccc1)[C@@H](O)CN(Cc1ccc(-c2ccccn2)cc1)NC(=O)[C@@H](NC(=O)OC)C(C)(C)C)C(C)(C)C`, for which the Potency entry in experiment [1], in experiment [4] and in experiment [9] was “inactive” each time. The compound was called inactive in experiment [8].
For the compound `C/C(=N\O)[C@@H](C)NCC(C)(C)CN[C@H](C)/C(C)=N/O`, the Potency result in experiment [4], in [5], in [6], in experiment [7] and in experiment [9] was “inactive” throughout. For the same compound, in experiment [8], the compound was classed as inactive.
Turning to `CCCC(CCC)(C(=O)OCC)C(=O)OCC`, the Potency entry in experiment [5], in experiment [6] and in experiment [9] was “inactive” each time.
Regarding `CC(Oc1c(Cl)cccc1Cl)C1=NCCN1` (stereo unspecified), in experiment [7], the Potency entry is “inactive”. The call in experiment [8] was inactive.
Turning to `Cc1cc(NS(=O)(=O)c2ccc(N)cc2)nc(C)n1`, the Potency entry in [1], in experiment [3], in [4], in [5], in experiment [6] and in [7] was “inactive” in each case. For the same compound, the Potency entry in [9] is “inactive”. The compound was called inactive in experiment [2] and in experiment [8].
Consider `Nc1ccc2ccccc2c1S(=O)(=O)O`, for which the Potency entry in experiment [5], in [7] and in experiment [9] was “inactive” each time. Besides, in [6], the Potency is 12.4 µM (active). The outcome in experiment [8] was inactive.
Turning to `CCN(CC)CCOc1ccc(Cc2ccccc2)cc1`, the Potency result in [10], in experiment [3], in experiment [4], in experiment [5], in [7] and in [9] was “inactive” throughout. For the same compound, the compound was called inactive in experiment [8].
`Cc1ccccc1C(=O)Nc1ccc(C(=O)N2CCCC(O)c3cc(Cl)ccc32)c(C)c1` (stereo unspecified): the Potency result in experiment [10], in experiment [4], in experiment [6], in [7] and in experiment [9] was “inactive” each time.
